Beta apoptosis: inhibitors of cytokine-induced beta cell apoptosis, primary screen, luminescence; 300,000 compounds, 0.8% hits; INS-1E cytokine-induced death, ATP luminescence, 48 h; percent of positive-control rescue, neutral wells zero; AID 435005, 2010; protection from apoptosis, % (no concentration beside the values);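 active = Every replicate reaches about 75%, or at least half do and their mean reaches it too, limit read from the data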;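 note: 0% = cytokine-treated negative control wells and 100% = positive control rescue; higher means more ATP so stronger rescue from cytokine killing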
Jurkat NFkB inh: inhibitors of induced NF-kB luciferase reporter, primary screen, TCR NF-kB activation inhibitor project, cell-based, luminescence, uHTS; 330,000 compounds, 0.53% hits; Jurkat, PMA/ionomycin-induced NF-kB luciferase reporter; inhibition, % at 4 µM; in the data active = inhibition above about 50%
Mdm2-MdmX inh: inhibitors of human Mdm2-MdmX association, primary screen, cell-based, luminescence, split luciferase, SaOS-2, uHTS. inhibition, % at 8 µM. 330,000 compounds, 3% hits. SaOS-2 split-luciferase Mdm2/MdmX complementation;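 active = inhibition of at least 50% at 8 µM in the primary screen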
Target sequence (O15151 whole entry, looked up): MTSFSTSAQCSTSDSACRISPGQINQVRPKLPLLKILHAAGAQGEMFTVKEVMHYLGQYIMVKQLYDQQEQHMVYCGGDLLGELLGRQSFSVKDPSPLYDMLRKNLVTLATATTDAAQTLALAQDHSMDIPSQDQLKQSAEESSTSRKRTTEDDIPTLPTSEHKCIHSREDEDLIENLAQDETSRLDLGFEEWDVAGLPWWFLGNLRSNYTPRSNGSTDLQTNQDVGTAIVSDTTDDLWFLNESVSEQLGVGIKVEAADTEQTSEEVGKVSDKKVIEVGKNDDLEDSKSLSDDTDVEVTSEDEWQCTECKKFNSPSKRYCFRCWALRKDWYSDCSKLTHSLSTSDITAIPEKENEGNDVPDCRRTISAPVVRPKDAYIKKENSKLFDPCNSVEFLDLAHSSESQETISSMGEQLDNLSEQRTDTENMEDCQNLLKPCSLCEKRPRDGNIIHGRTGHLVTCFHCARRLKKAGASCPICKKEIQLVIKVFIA
Target sequence (Q00987 whole entry, looked up): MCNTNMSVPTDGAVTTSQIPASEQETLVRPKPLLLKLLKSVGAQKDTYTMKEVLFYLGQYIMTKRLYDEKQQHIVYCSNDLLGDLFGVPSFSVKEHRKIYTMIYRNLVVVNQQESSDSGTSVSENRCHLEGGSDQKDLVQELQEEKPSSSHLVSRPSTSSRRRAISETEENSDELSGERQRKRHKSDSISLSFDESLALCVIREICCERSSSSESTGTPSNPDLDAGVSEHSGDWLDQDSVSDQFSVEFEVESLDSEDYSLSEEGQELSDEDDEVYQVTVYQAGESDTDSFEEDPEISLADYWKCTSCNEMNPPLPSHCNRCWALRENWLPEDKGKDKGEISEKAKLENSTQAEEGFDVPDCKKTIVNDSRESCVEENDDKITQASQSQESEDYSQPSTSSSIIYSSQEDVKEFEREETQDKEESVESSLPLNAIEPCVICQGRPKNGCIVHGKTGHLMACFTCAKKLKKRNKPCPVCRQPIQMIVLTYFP
Gli-Sufu block: Gli-Sufu pathway antagonists, primary screen, luciferase luminescence, Sufu-KO-LIGHT cells, uHTS; Sufu-KO-LIGHT fibroblasts, Gli luciferase reporter luminescence; inhibition, % at 5 µM; 340,000 compounds, 0.74% hits; AID 588413, 2011;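 active = inhibition above about 55%, limit read from the data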;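 note: 0% = DMSO-treated cells and 100% = wells with medium but no cells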
CSC inhib: cancer stem cell viability inhibitors, primary screen, luminescence | cancer stem cell-like cells viability | inhibition, % at 7.5 µM | 300,000 compounds, 1.1% hits | AID 2717, 2010; in the data active = inhibition above about 75%; tested in HMLE shEcad cells
697 NFkB inh: inhibitors of PMA/ionomycin-induced NF-kB reporter, 697 cells, primary screen, B-cell NF-kB inhibitor project, cell-based, luminescence, uHTS. 697 B-cell NF-kB luciferase reporter, 16 h. inhibition, % at 4 µM. 330,000 compounds, 0.33% hits. AID 435022, 2010; in the data active = inhibition above about 35%
* hit, by the source's call; x = no result shown. Only some compounds are listed: those with a hit (about 4.5% of all), similar ones and a draw of the others.

SMILES	Beta apoptosis	Jurkat NFkB inh	Mdm2-MdmX inh	Gli-Sufu block	CSC inhib	697 NFkB inh
CC1CCC(NC(=O)CSc2nnc(-c3cccnc3)o2)CC1 (centres undefined)	-3.8	7.2	10.3	-4.8	x	6.9
CCCCCCCCCCS(=O)(=O)N/N=C/c1ccc([N+](=O)[O-])cc1	4.6	2.1	2.6	-0.4	86.0*	10.2
CC(C)c1cc(CN2C(C)COCC2C)cc(C(C)C)c1O (centres undefined)	x	x	x	6.5	x	x
Cc1ccc(C2=NN(C(=O)CSc3nc4ncc(Cl)cc4[nH]3)C(c3ccco3)C2)cc1 (centres undefined)	3.8	-20.4	-12.5	2.9	-11.0	-31.7
Cc1cccc(-n2ncc3c2CCCC3NC(=O)C2(C(N)=O)CC2)c1C (centres undefined)	56.9	34.8	-14.0	63.2*	6.7	19.2
O=C(CN1CCN(c2ccc(O)cc2)CC1)Nc1ccc(SC(F)F)cc1	6.0	39.6	20.3	5.2	133.7*	-33.4
COc1ccc(CN(CC(=O)NCc2ccco2)C(=O)CNS(=O)(=O)c2ccc(C)cc2)cc1	-3.0	11.9	9.8	-2.8	x	17.3
CN(C)CCNc1ncnc2oc(-c3ccccc3)c(-c3ccccc3)c12	5.4	-2.0	45.6	12.6	0.8	1.8
COc1ccc(C(=O)Nc2cccc(/C=C/c3nc4ccccc4c(=O)[nH]3)c2)cc1	42.5	16.4	33.9	-53.6	77.5*	-67.4
Cn1nc(-c2ccccc2)c(C(O)c2ccc(Cl)cc2)c1Cl (centres undefined)	-2.3	-16.6	-31.9	-3.4	15.9	-13.1
COc1cccc(/C=N/NC(=O)c2ccoc2C)c1O	85.5*	-41.0	23.2	-28.8	13.7	-73.1
CN(C(=O)COC(=O)c1ccc2ccccc2n1)c1ccccc1	5.7	-6.7	12.9	3.4	3.5	6.2
O=C(COC(=O)/C=C/c1ccc(C(F)(F)F)cc1)NC1CCS(=O)(=O)C1 (centres undefined)	-1.7	6.7	12.4	-11.4	13.2	-5.2
OCCN1CCN(CCCN2c3ccccc3Sc3ccc(Cl)cc32)CC1	4.3	2.6	45.8	1.2	37.9	3.2
CCn1cc([N+](=O)[O-])c(C(=O)N2N=C(c3ccccc3)CC2c2ccc([N+](=O)[O-])cc2)n1 (centres undefined)	-4.8	-11.6	-25.3	-3.8	9.7	-19.0
Cc1ccc(-c2csc(NC(=O)c3ccc([N+](=O)[O-])o3)n2)cc1	46.2	-26.1	38.7	1.7	127.2*	-13.2
CC(Sc1nnnn1C1CCCC1)C(=O)Nc1cccc(S(=O)(=O)N2CCOCC2)c1 (centres undefined)	1.8	-3.1	-37.9	8.2	-9.3	-11.1
Cc1cc(-c2ccccc2)nc(N/N=C/c2ccc(O)cc2O)n1	39.2	5.8	46.9	6.3	96.0*	0.2
COc1ccc(CN(C)C(=O)c2ccc(NS(=O)(=O)c3ccc(F)cc3)cc2)c(OC)c1OC	95.5*	11.2	34.1	5.3	1.9	10.5
C#CCN1C=C(C(=O)OCC)C(C)NS1(=O)=O (centres undefined)	x	x	24.9	-3.0	x	-0.5
CC(C)(C)[C@H]1CCC(=O)N([C@H](CSc2ccccc2)Cc2ccccc2)CC1	6.4	-18.1	10.9	5.2	139.2*	14.4
COc1ccc2c(c1)C(=O)[C@@H](O)[C@H](c1ccc(OC)c(Br)c1)O2	76.6*	-30.0	26.3	6.7	-26.8	-11.0
COc1ccccc1CNCCS(=O)(=O)NCc1ccccc1	x	x	x	3.4	x	x
O=C(N[C@H]1C/C=C\C[C@H](CC(=O)N(CCO)Cc2ccccc2)C(=O)N[C@@H](c2ccccc2)COC1=O)OCC1c2ccccc2-c2ccccc21	x	-3.1	8.6	66.5*	x	-11.1
COc1ccc(-n2c(-c3ccccc3)cc3c2CCCC3=O)cc1	4.8	-14.0	43.0	1.1	37.2	8.4
SMILES	Beta apoptosis	Jurkat NFkB inh	Mdm2-MdmX inh	Gli-Sufu block	CSC inhib	697 NFkB inh
C=CCn1c2ccccc2c(=O)c2cc(C#Cc3ccsc3)ccc21	6.4	x	x	x	19.6	x
Cn1c(=NC(=O)c2ccco2)sc2ccccc21	-0.2	-94.4	-80.2	-81.5	-8.9	-94.9
CCC(C)CCN1CCN=C1Nc1ccccc1 (centres undefined)	-3.7	2.8	-4.2	0.3	-3.2	-2.0
COc1ccc(-c2csc(NC(CO)c3nc4ccccc4n3Cc3ccc(C)cc3)n2)cc1 (centres undefined)	-2.6	5.8	1.6	1.1	16.8	-14.8
N#CC1=C(N)NC(SCc2ccc(Cl)cc2)=C(C#N)C12CCCCC2	42.2	-3.3	42.6	1.2	-23.0	-4.3
CC(C(N)=O)N1C(=O)NC2(CCCc3ccccc32)C1=O (centres undefined)	-0.4	-0.9	6.3	-20.1	-9.8	21.7
O=C(Nc1cccnc1)Nc1ccccc1Cl	1.2	-5.6	2.0	-12.8	-3.9	8.1
Cc1ccc(N2NC(=O)/C(=C\c3cc4c(cc3[N+](=O)[O-])OCO4)C2=O)cc1C	3.0	x	x	-5.9	87.9*	x
CCOC(=O)c1c(C)[nH]c(C(=O)N/N=C\c2ccccc2O)c1C	76.9*	x	x	47.5	79.4*	x
O=C(Nc1ccc(C(=O)Nc2ccccc2Cl)cc1)c1cccnc1	99.4*	-4.1	-8.9	4.9	-7.4	-15.3
O=c1c(C(c2ccccc2)c2c(O)sc3ccccc3c2=O)c(O)sc2ccccc12	-5.5	-7.3	36.2	-6.4	88.2*	11.2
O=C(Nc1ccc(N2CCOCC2)cc1N1CCOCC1)c1ncoc1-c1cccc(F)c1	1.2	5.6	32.7	5.8	x	-2.2
CC(C)(C)c1ccc(C(=O)Nc2nnc(Cc3c[nH]c4ccccc34)s2)cc1	3.9	1.6	-1.8	3.3	96.3*	-19.6
O=c1c2ccccc2oc2cc(-c3ccc4[nH]ccc4c3)ccc12	35.5	-14.1	-58.9	-73.5	83.1*	-230.2
CCc1ccc(-n2c(C)cc(/C=N/NC(=O)c3ccncc3)c2C)cc1	106.4*	7.3	5.3	27.6	-0.2	8.2
Cc1ccc(-c2ccc(OC(=O)c3ccc(=O)[nH]c3)c(C)c2)cc1	-3.2	6.2	13.0	-8.4	75.8*	-21.6
COc1cccc(CNC(C)(C)CO)c1OCc1ccc(Cl)cc1	-1.2	7.4	-4.0	9.1	-1.5	-1.4
N#CC(C#N)=C(Nc1ccc(F)cc1)SCc1cccc(Br)c1	105.3*	x	x	64.4*	118.8*	x
CC(=O)Nc1ccc(NC(=O)CN(c2cccc([N+](=O)[O-])c2)S(C)(=O)=O)cc1	107.5*	0.2	-9.2	7.1	-17.4	-13.4
CC(C)CNC(=O)COC(=O)c1c2c(nc3ccccc13)/C(=C/c1cccs1)CC2	77.7*	x	x	38.8	52.4	x
O=C1C=C(Nc2ccccc2O)c2ccccc2C1=O	113.4*	26.7	34.3	20.3	99.1*	-6.4
